Results reported in the supplement of paper PMC13094657.
± gives the standard deviation of the averaged measurements.

What follows are molecules tested on MDA-MB-231 (assay: kynurenine production, fold change vs DMSO IFNg/TNF control; higher = more kynurenine produced (less inhibition)). Settings: pre-treatment time: 18 h then 24 h IFNg/TNF.
Summary of the method: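 MDA-MB-231 cells (7 × 10^4/well, 96-well plates, seeded 24 h earlier) were pre-treated 18 h with each natural product in 0.1% DMSO, then stimulated 24 h with IFNγ (1 U/ml) and TNF (6.25 ng/ml) at 37°C. Supernatant kynurenine was read at 492 nm after trichloroacetic acid and p-dimethylaminobenzaldehyde treatment, against 0–100 μM standards. Kynurenine production is the fold change over cytokine-stimulated vehicle wells on the same plate, averaged over duplicate plates in the first screening round.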
In the case of `C[C@@H]1CC[C@]2(C(=O)O)CC[C@]3(C)C(=CC[C@@H]4[C@@]5(C)CC[C@H](O)[C@@](C)(CO)[C@@H]5CC[C@]43C)[C@@H]2[C@]1(C)O` [Rotundic acid] (compound dose: 10 uM), the kynurenine production is reported as 0.929 ± 0.021.
`C/C=C1/[C@H](O[C@@H]2O[C@H](CO)[C@@H](O)[C@H](O)[C@H]2O)OC=C(C(=O)OC)[C@H]1CC(=O)OCCc1ccc(O)c(O)c1` [Oleuropein] (compound dose: 10 uM) was tested, and the kynurenine production was 0.733 ± 0.15.
For `CC1(C)O[C@H]2CC(=O)OC[C@]23[C@H]2CC[C@@]4(C)[C@H](c5ccoc5)OC(=O)[C@H]5O[C@]54[C@]2(C)C(=O)C[C@@H]13` [Limonin] (compound dose: 10 uM), the kynurenine production was 0.86 ± 0.3.
`COC(=O)C1=CO[C@@H](O[C@@H]2O[C@H](CO)[C@@H](O)[C@H](O)[C@H]2O)[C@H]2[C@@H]1[C@H](O)C[C@]2(C)OC(C)=O` [Barlerin] (compound dose: 10 uM) was tested, and the kynurenine production was 0.884 ± 0.11.
Molecule `COC(=O)C1=CC[C@@]23CC[C@@H]([C@@](C)(/C=C/C=C(\C)C(=O)O)OC2=O)[C@@]3(O)CC1` [Pseudolaric Acid C] (compound dose: 10 uM) has a kynurenine production of 1.23 ± 0.051.
With `CC1=CC[C@@](O)(C(C)C)CC1` [Terpinen-4-ol] (compound dose: 10 uM) the kynurenine production was 0.984 ± 0.17.
For `CC(C)=CCC[C@@](C)(O)[C@H]1CC[C@]2(C)[C@@H]1[C@H](O)C[C@@H]1[C@@]3(C)CC[C@H](O[C@@H]4O[C@H](CO)[C@@H](O)[C@H](O)[C@H]4O[C@@H]4O[C@H](CO)[C@@H](O)[C@H](O)[C@H]4O[C@@H]4OC[C@@H](O)[C@H](O)[C@H]4O)C(C)(C)[C@@H]3CC[C@]12C` [Notoginsenoside Ft1] (compound dose: 2 uM), the kynurenine production was 0.86 ± 0.16.
